High-throughput results: PubChem, National Center for Advancing Translational Sciences (NCATS)
Compounds with a hit are over-represented: about 18% of the library has one in this group of screens.
VP16 counter = counter-screen for ROR gamma inhibitors: Gal4-VP16 reporter; Drosophila S2 Gal4-VP16 UAS-luciferase, luminescence, 20 h; Potency, µM (doses to about 53.6 µM), inactives show at the highest dose activity, negative = inhibition, usual class: inhibitors; 310,000 tested, 3.5% active; AID 2546;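 further: Gal4-VP16 expression switched on by copper sulfate through the metallothionein promoter; potency means the concentration at half of the fitted maximal effect; nearly all actives have a fitted effect of over 50% in size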
IL-1B inflam inh = inhibitors of inflammasome signaling (IL-1 beta secretion) | activity change, % at 57.5 µM | 360,000 tested, 4.7% active | THP-1 LPS/ATP IL-1B secretion, AlphaLISA, 16 h; hits give low values; in the data active means activity change below about -50%; inconclusive means mostly about -30% to -49%
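Secreted IL-1B measured by AlphaLISA bead assay after 16 h compound exposure of THP-1 cells; compounds (final up to 57.5 uM) added 1 h before LPS (250 ng/mL) and ATP (1.25 mM) stimulation; lower signal means less secretion.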
TDP1 cell CPT = DT40-hTDP1 cell growth loss with CPT. Potency, µM (series often up to 46.2 µM), without a hit: at the highest dose activity change, negative = growth inhibition, actives largely listed as inhibitors. 420,000 tested, 12% active. chicken DT40 Tdp1-/-;hTDP1 cells + 20 nM CPT, ATP luminescence, 48 h; further: potency means the concentration at half of the fitted maximal effect; nearly all actives have a fitted effect of over 55% in size
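Chicken DT40 Tdp1-/- cells complemented with human TDP1, 400 cells/well, exposed to compounds plus 20 nM camptothecin for at least 48 h at 37 C; viability read as ATP content by CellTiter-Glo luminescence.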
LDHA block = blocks human lactate dehydrogenase A. P00338. purified LDHA, NADH/diaphorase-resazurin fluorescence; hits give low values. activity change, % (values are at about 110 or 230 µM). 480,000 tested, 0.15% active. AID 1347041; in the data active means activity change below about -30%; inconclusive means mostly about -25% to -30%;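 further: plate controls were DMSO wells for no effect and wells without enzyme for full effect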
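Human LDH5 (2 nM) was incubated with 0.06 mM NADH and 0.2 mM pyruvate for 5 min at room temperature in Tris pH 7.4. Remaining NADH was coupled through diaphorase/resazurin, and resorufin fluorescence was read at 0 and 20 min.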
TDP1 cell noCPT = qHTS for Inhibitors of human tyrosyl-DNA phosphodiesterase 1 (TDP1): qHTS in cells in absence of CPT | 420,000 tested, 15% active | Potency, µM (top dose mostly 46.2 µM), for inactives: at the top dose activity change, negative = growth inhibition, usual class: inhibitors | DT40 Tdp1-/- hTDP1 cells, no CPT, ATP luminescence, 48 h; further: potency means the concentration at half of the fitted maximal effect; nearly all actives have a fitted effect of over 55% in size
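Chicken DT40 Tdp1-/- cells complemented with human TDP1, screened without camptothecin (DMSO vehicle only), 400 cells/well. Compounds pin-transferred, cells incubated at 37 °C for at least 48 hr. Growth read as ATP-dependent luminescence (CellTiter-Glo, 30 min at RT).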
RORg inh = inhibitors of mouse ROR gamma transcriptional activity | AID 2551 | P51450 | Drosophila S2 Gal4-RORgamma UAS-luciferase reporter, 20 h | 310,000 tested, 5.4% active | Potency, µM (titrated, usually from 53.6 µM), for inactives: at the highest dose activity change, negative = inhibition, actives largely listed as inhibitors; further: potency means the concentration at half of the fitted maximal effect; nearly all actives have a fitted effect of over 60% in size
Target sequence (P51450 whole entry, looked up, the tested form may be a part): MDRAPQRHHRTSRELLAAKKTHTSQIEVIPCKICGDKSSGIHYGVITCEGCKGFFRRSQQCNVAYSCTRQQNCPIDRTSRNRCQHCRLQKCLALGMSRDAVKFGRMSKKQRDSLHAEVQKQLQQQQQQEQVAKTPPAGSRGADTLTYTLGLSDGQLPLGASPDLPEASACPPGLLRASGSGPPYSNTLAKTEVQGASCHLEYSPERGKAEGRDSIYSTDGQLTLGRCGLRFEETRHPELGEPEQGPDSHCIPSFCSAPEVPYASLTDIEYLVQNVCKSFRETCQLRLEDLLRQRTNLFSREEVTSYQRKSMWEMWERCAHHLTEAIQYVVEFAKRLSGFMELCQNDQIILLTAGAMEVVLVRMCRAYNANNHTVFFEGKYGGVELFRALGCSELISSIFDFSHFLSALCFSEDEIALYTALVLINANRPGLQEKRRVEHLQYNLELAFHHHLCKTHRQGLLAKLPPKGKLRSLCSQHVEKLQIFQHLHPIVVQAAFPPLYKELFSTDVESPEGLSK
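Stable Schneider cell line, Gal4 DNA-binding domain fused to ROR gamma, UAS-luciferase. Cmpd 1 hr RT → CuSO4 700 uM final → 20 hr RT → luciferase reagent 10 min → luminescence.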
An asterisk follows results filed as active; ? = inconclusive; . = not tested or not shown; [ ] = dose if it differs, or a comment. Unless noted, the call rests on the fitted dose curve; in most records, active means well fitted curve in the direction sought with a large enough effect; inconclusive means small, poorly fitted or top-dose-only effect, or another doubt; inactive means no such curve, though single readings can be large; an effect the other way counts as inactive or inconclusive. Unless noted, on the % scale 0 is the no-effect control and ±100 the full control effect.

SMILES | VP16 counter | IL-1B inflam inh | TDP1 cell CPT | LDHA block | TDP1 cell noCPT | RORg inh
O=C(CNC(=S)N(Cc1ccccc1)Cc1ccccc1F)NCc1ccc(Cl)cc1 | -15.4% | -82.7* | ? | -1.4 | ? | 2µM*
COc1ccc2c(c1)CC(C(=O)NCCN1CCN(c3ccccc3F)CC1)CO2 (stereo unspecified) | . | . | ? | 0.9 | ? | .
CC(=O)Nc1ccc(Oc2sc(C(=O)c3ccccc3)c(N)c2C#N)cc1 | 3.5% | -59.7* | ? | -4.2 | ? | -6.7%
O=C(c1ccc(Cl)c(Cl)c1)N1CCC(=O)N([C@H](COCc2ccc(Cl)cc2)Cc2ccccc2)CC1 | . | -67.3* | ? | -8.8 | 23.1µM* | .
CCCCn1c(CCn2nc(C)c(Br)c2C)n[nH]c1=S | ? | 11.3 | -14.5% | -2.2 | 1.6% | 11.2µM*
Cc1cccc(-n2c(=S)[nH]c3c(oc4ccccc43)c2=O)c1 | 4.47µM* | 0.0 | 7.0% | -0.1 | 0.3% | 2.82µM*
COc1ccc(N2C(=O)CSC23C(=O)N(CC(=O)Nc2ccccc2OC)c2ccccc23)cc1 (stereo unspecified) | . | . | . | -0.7 | . | .
CCOc1ccccc1CNC(=O)C1CCN(Cc2cc3ccccc3n2Cc2ccccc2)CC1 | . | . | ? | -6.6 | 16.4µM* | .
Cc1ccc(NC(=O)CC2SC(=O)NC2=O)cc1 (stereo unspecified) | 4.47µM* | -3.8 | 2.59µM* | -4.5 | 5.8µM* | 5.01µM*
CC(C)(C(=O)N1CCN(C(=O)c2cc(=O)[nH]c3ccccc23)CC1)c1ccccc1 | . | . | . | -4.2 | . | .
Cc1ccc2c(c1C)-c1c(ccc(C)c1C)C(=O)C2=O | . | -85.3* | 0.92µM* | 19.1 | 1.03µM* | .
Cc1cc(NC(=NC2CC2)c2ccccc2)n(-c2ccccc2)n1 | -19.3% | -13.4 | -2.8% | -22.7 | -5.8% | -34.9%
COc1ccc(C2C(C#N)=C(N)Oc3n[nH]c(C)c32)cc1COc1cc(C)c(Cl)c(C)c1 (stereo unspecified) | . | . | . | 5.6 | . | .
Cc1ccc(C(=O)N2CCN(Cc3ccc4c(c3)OCO4)CC2)c(Cl)c1 | 3.1% | -59.2* | 8.2µM* | -0.5 | 16.4µM* | 10.1%
COC(=O)c1ccc(CSC2=NC[C@@H]3[C@@H]4C(=O)N(Cc5ccccc5)C(=O)[C@@H]4[C@](C)(C(=O)OC)N23)cc1 | . | 17.8 | ? | -2.9 | 16.4µM* | .
CCN1CCN(c2nc(Nc3ccc(OC)cc3)c3nccnc3n2)CC1 | . | . | . | 3.8 | . | .
O=C(CCl)N(Cc1ccccc1)c1ccccc1 | ? | -95.9* | 5.17µM* | 1.5 | 5.8µM* | 11.2µM*
Cn1cccc1C(=O)N1CCN(c2cccc(C(F)(F)F)c2)CC1 | -10.2% | -13.3 | ? | 9.4 | ? | 6.9%
CN(CC(=O)Nc1c(Cl)cccc1Cl)CC(=O)N1CCCCCC1 | . | . | . | -1.5 | . | .
Cc1ccoc1C(=O)NCc1cccc(C(F)(F)F)c1 | . | . | . | 8.2 | . | .
CCOCCCNC(=O)/C(C#N)=C/c1ccc([N+](=O)[O-])o1 | 1.3% | -110.8* | 1.3µM* | 36.0 | 1.84µM* | 12.4%
CCOC(=O)N1CCN(C(=O)c2ccc(N3C(=O)CCS3(=O)=O)cc2Cl)CC1 | . | . | . | -7.0 | . | .
O=C(/C=C/c1cccc([N+](=O)[O-])c1)NC(=S)Nc1cccc(NC(=O)c2ccccc2Cl)c1 | -3.5% | ? | 14.6µM* | -5.0 | 13µM* | ?
Cc1cc(C)c2c(N)c(C(=O)N/N=C/c3cccnc3)sc2n1 | -1.6% | . | -39.6% | -1.0 | ? | 41.8%
CC1=NN(C(N)=S)C(=O)C1N=Nc1cccc(Cl)c1 (stereo unspecified) | 2µM* | -0.7 | -22.7% | -2.3 | -16.7% | 0.794µM*
SMILES | VP16 counter | IL-1B inflam inh | TDP1 cell CPT | LDHA block | TDP1 cell noCPT | RORg inh
Cc1nc2cc(NC(=O)CCS(=O)(=O)c3ccccc3)ccc2s1 | ? | 0.0 | -30.0% | -8.6 | 14.0% | 15.8µM*
O=c1c2sccc2[nH]c(=S)n1-c1ccccc1 | 3.55µM* | 1.6 | 1.4% | -1.4 | 0.7% | ?
O=C(N[C@@H]1CCC(=O)N(CC[C@H](Sc2ccc(Br)cc2)c2ccccc2)CC1)OCc1ccccc1 | . | ? | 25.9µM* | -1.7 | 18.4µM* | .
CS(=O)(=O)N1CCN(c2ccc(NC(=O)COc3ccc(Cl)cc3)cc2)CC1 | . | . | . | 5.6 | . | .
CC1(C)CC(N=Cc2c(O)n(Cc3ccc4c(c3)OCO4)c(=O)c3ccccc23)CC(C)(C)N1 | -14.1% | -106.7* | 6.51µM* | -3.3 | 7.31µM* | ?
COc1ccc(-c2onc(C)c2-c2ccccc2)c(O)c1 | 0.7% | -1.2 | ? | -7.4 | 18.4µM* | 2.1%
COC(=O)c1ccc(NC(=O)CCCc2cccs2)cc1 | . | . | . | 7.5 | . | .
CC(SC1CCCC1)C(=O)Nc1cccc(Cl)c1 (stereo unspecified) | . | . | . | 8.6 | . | .
COc1ccccc1C(CNC(=O)c1cccc2c(=O)c(C)c(-c3ccccc3)oc12)N(C)C (stereo unspecified) | . | . | . | -24.0 | . | .
CN1CCCC1CCNS(=O)(=O)c1ccc(Br)cc1 (stereo unspecified) | 2.4% | 7.1 | ? | -5.9 | 9.2µM* | -0.7%
CN1CCN(CC(O)COc2ccc(C34CC5CC(CC(C5)C3)C4)cc2)CC1 (stereo unspecified) | ? | -99.1* | ? | -7.1 | 13µM* | ?
CCCCn1nc(C(=O)Nc2ccc3nc(N4CCOCC4)sc3c2)c2ccccc2c1=O | . | . | . | 4.1 | . | .
COc1cc2nc3n(c(=O)c2cc1OC)-c1ncccc1C(=O)NC3Cc1ccccc1 (stereo unspecified) | . | -25.1 | -10.2% | 1.0 | -29.0% | .
CC(=O)Nc1cccc(NC(=O)C(=O)c2cn(CC(=O)N3CCCCC3)c3ccccc23)c1 | -3.2% | -2.6 | 23.1µM* | -2.9 | ? | 36.4%
Cc1cccc2sc(NNC(=O)c3cc(=O)c4ccccc4o3)nc12 | ? | 23.8 | ? | 12.7 | ? | 3.98µM*
CCc1cnc2c(c1SCC(=O)N1CCCCC1)c(=O)n(C)c(=O)n2C | . | . | ? | -9.2 | ? | .
O=C(NCCc1cccc(F)c1)c1ccccn1 | . | . | . | -1.9 | . | .
Cc1ccc(-c2nc(CCNC(=O)c3ccc(C)c(C)c3)cs2)cc1 | . | . | ? | 1.1 | 16.4µM* | .
Cc1ccc(CN2CCN(/N=C/c3ccc(Cl)c([N+](=O)[O-])c3)CC2)cc1 | 13.7% | -73.7* | ? | -0.5 | ? | 13.0%
Cc1csc(NC(=O)COc2cccc3ccccc23)n1 | . | . | . | -3.5 | . | .
CC(C)C[C@@H](CN1CCC[C@@H]1CN1C(=S)NC[C@@H]1Cc1ccccc1)N1C[C@H](Cc2ccc(O)cc2)N(CCc2ccccc2)C1=S | . | 0.0 | ? | -3.8 | 18.4µM* | .
